About 16,000 (7.3%) of roughly 220,000 compounds were called active. Inconclusive results (about 25%) are left out. Calls follow the shape of the dose curve; as a rule, active = well fitted inhibition curve with a large enough effect (not every such curve was filed as active); inconclusive = small, poorly fitted or top-dose-only effect, or another doubt; inactive = no such curve, though single readings can be large or run the other way. The full list was thinned out, with actives kept by preference.
molecular target: Aldehyde dehydrogenase 1A1 (Homo sapiens) (UniProt P00352); assay: qHTS Assay for Inhibitors of Aldehyde Dehydrogenase 1 (ALDH1A1); details: Purified ALDH1A1, NADH fluorescence, propionaldehyde substrate; series mostly up to 75.3 µM; activity, negative = inhibition: at the top concentration;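 as to activity, negative = inhibition: plate controls were no enzyme wells and a reference inhibitor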
Potency is read from the fitted curve at half-maximal effect.

Sequence of Aldehyde dehydrogenase 1A1 (Homo sapiens) (P00352 whole entry, looked up): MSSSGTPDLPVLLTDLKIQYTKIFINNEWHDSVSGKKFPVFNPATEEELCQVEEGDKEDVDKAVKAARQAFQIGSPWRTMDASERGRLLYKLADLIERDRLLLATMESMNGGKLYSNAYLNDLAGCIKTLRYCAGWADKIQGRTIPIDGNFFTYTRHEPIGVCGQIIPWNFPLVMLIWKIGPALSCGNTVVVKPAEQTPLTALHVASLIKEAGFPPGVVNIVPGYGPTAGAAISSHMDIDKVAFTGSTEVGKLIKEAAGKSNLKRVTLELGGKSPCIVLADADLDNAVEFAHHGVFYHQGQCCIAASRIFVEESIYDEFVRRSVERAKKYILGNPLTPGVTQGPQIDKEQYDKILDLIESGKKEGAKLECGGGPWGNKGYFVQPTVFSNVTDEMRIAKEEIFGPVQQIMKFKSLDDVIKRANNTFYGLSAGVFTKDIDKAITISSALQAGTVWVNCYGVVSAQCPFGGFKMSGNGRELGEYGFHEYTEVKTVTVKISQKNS

activity, negative = inhibition, inactive:
CCc1c(C)nc2c(OC)cccc2c1Cl 6.92%
CCSc1nc(C)c(CCOc2cccc(C)c2)c(=O)[nH]1 6.34%
COc1ccc(-c2[nH]ncc2CN(Cc2nccn2C)C(C)C)cc1F 8.75%
COc1ccccc1N(CC(=O)Nc1ccc(C(F)(F)F)cc1)S(C)(=O)=O 10.8%
COc1ccc(C(=O)C2CCCN(C(=O)c3cc4nc(C)cc(C)n4n3)C2)cc1F (centres undefined) 2.56%
CCCCN(C(=O)c1ccc(OC(F)(F)F)cc1)c1c(N)n(CCC)c(=O)[nH]c1=O -1.19%
O=C(Nc1ccnc(-c2ccncc2)n1)c1cccs1 6.7%
CC(=O)c1cc(C#N)c(N2CC(C)OC(C)C2)nc1C (centres undefined) -5.66%
N#Cc1ccc(CSc2nnc(-c3ccccn3)n2-c2ccc(Cl)cc2)cc1 -5.72%
CCN(CC)C(=O)CSc1nnc(-c2cnccn2)n1-c1ccc(C)cc1 5.34%
CC(=O)NC(NC(=S)Nc1c(C)n(C)n(-c2ccccc2)c1=O)C(Cl)(Cl)Cl (centres undefined) -0.126%
COC(=O)c1ccc(-c2noc(CN(Cc3ccccn3)CC3CCCO3)n2)cc1 (centres undefined) -7.57%
CN(C)c1ccnc(Nc2ccc(F)cc2)c1C#N -6.59%
O=C1CS(=O)CN1c1ccc(Oc2ccccc2)cc1 (centres undefined) 7.4%
O=C(CCC1CCCN(C(=O)Cc2ccc(F)cc2)C1)N1CCN(c2ccccn2)CC1 (centres undefined) -10.9%
CCN(CC(=O)NC1CCS(=O)(=O)C1)S(=O)(=O)c1ccccc1 (centres undefined) -13.3%
CCN(CC(=O)NCCc1ccccc1)S(=O)(=O)c1ccc(C)cc1 -5.82%
O=C(N/N=C/c1cccc([N+](=O)[O-])c1)C1CC(=O)N(c2ccc(Br)cc2)C1 (centres undefined) 4.53%
C=CCNC(=O)/C(=C\c1cccc([N+](=O)[O-])c1)NC(=O)c1ccccc1 -7.06%
N/C(=N\OC(=O)CCc1ccccc1)c1cccnc1 23.2%
COC(=O)c1ccc(NC(=O)c2cc(Cl)ccc2OC)cc1 -8.51%
CCC(=O)c1ccc(N2CCN(C(=O)c3cc([N+](=O)[O-])ccc3F)CC2)c(F)c1 -10.1%
CCC(=O)c1ccc(OCC(O)CN2CC(C)OC(C)C2)cc1 (centres undefined) -13.7%

Potency, inactive:
COC(OC)c1ccnc(SCc2ccccc2Cl)n1
CCOC(=O)CN1C(=O)N[C@@H](c2ccc(Br)cc2)C(C(C)=O)=C1C

Potency, active:
O=C1C=CC(=O)N1c1ccc(N2CCCCC2)cc1 0.251 µM
CCOC(=O)c1ccc(NC2Nc3cc(C)nn3S2)cc1 (centres undefined) 12.6 µM
Cc1cc(C=O)c(C)n1-c1ccc(NC2CCCCC2)c([N+](=O)[O-])c1 5.62 µM
Cc1nnnn1/C(=C\c1ccccc1)C(=O)OCC(=O)N1CC2(C)CC1CC(C)(C)C2 (centres undefined) 4.47 µM

Source: PubChem BioAssay AID1030 (National Center for Advancing Translational Sciences (NCATS), 2008)
